# Reference: PubChem BioAssay (NCATS)
# Inconclusive results are not listed. A number with no mark means an inactive call. The source made the active and inactive calls. Calls follow the shape of the dose curve; as a rule, active = well fitted inhibition curve with a large enough effect; inconclusive = small, poorly fitted or top-dose-only effect; inactive = flat fitted curve, though single readings scatter.
# Tested on: PC15
# Assay: qHTS profiling for inhibitors of Plasmodium falciparum proliferation (AID 504749); also: nearly all actives have a fitted effect of over 60% in size;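 as to activity, negative = inhibition: 0% = DMSO vehicle and full inhibition = artemisinin control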
# Conditions: P. falciparum in erythrocytes, SYBR Green DNA, 72 h; series mostly up to 28.7 µM; activity, negative = inhibition: at the top concentration
# Method in brief: (§1)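 In a 72 h erythrocytic culture (37 C, humidified, 5% CO2) at 2.5% hematocrit and 0.3% starting parasitemia, compounds were tested; SYBR Green I in detergent lysis buffer stained parasite DNA overnight.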
# Potency is read from the fitted curve at half-maximal effect.
row,SMILES,"activity, negative = inhibition"
1,CCC(CC)(CC(=O)Nc1cccc(/C=C/c2nc(C3CCC3)cs2)c1)C(=O)O,-0.179%
2,C#C[C@]1(OC(C)=O)CC[C@H]2[C@@H]3CCC4=C/C(=N/O)CC[C@@H]4[C@H]3CC[C@@]21CC,2.66%
3,Cc1cccc(C)c1NC(=O)CN1CCCCCC1,-0.917%
4,CCOC(=O)Nc1ccc2c(c1)N(C(=O)CCN1CCOCC1)c1ccccc1S2,-14.4% [at 12.8 µM]
5,Cc1cc2c(OCC(CNC(C)(C)C)OC(=O)c3ccccc3)cccc2[nH]1 (stereo not drawn),2.67%
6,CCc1ccc(C(=O)C(C)CN2CCCCC2)cc1 (stereo not drawn),-0.257%
7,CCC(C(=O)OCCOCCN(CC)CC)c1ccccc1 (stereo not drawn),-23.1%
8,CN(C)CCN1C(=O)c2ccccc2N(C)c2ccccc21,-29.9%
9,CC(=O)NCCCCCC(=O)O,2.69%
10,CCOc1ccccc1OCCN[C@H](C)Cc1ccc(OC)c(S(N)(=O)=O)c1,8.62%
11,NC(=O)C1(N2CCCCC2)CCN(CCCC(=O)c2ccc(F)cc2)CC1,-3.8%
12,Cc1ncc(CO)c(C=O)c1O,6.63%
13,CC(=O)O[C@H]1C[C@@H]2CC[C@@H]3[C@H](CC[C@@]4(C)[C@H]3C[C@H]([N+]3(C)CCCCC3)[C@@H]4OC(C)=O)[C@@]2(C)C[C@@H]1N1CCCCC1,-3.08%
14,CC[N+](C)(CC)CCOC(=O)C(O)(c1ccccc1)C1CCCCC1 (stereo not drawn),-18.9%
15,COc1ccc(C(=O)c2ccccc2O)c(O)c1,-2.03% [at 12.8 µM]
16,CN1CCN(C2=Nc3ccccc3Sc3ccc(Cl)cc32)CC1,-8.27%
17,CCNC(=O)NCc1cccc(Cl)c1,13.2%
18,Cc1ccc2c(Br)cc(Br)c(O)c2n1,-14.6%
19,O=C(O)CCc1nc2ccccc2[nH]1,11.5%
20,O=S(c1cc(Cl)cc(Cl)c1O)c1cc(Cl)cc(Cl)c1O,1.08%
21,CC(C)[N+](C)(C)CC(O)COc1cccc2ccccc12 (stereo not drawn),-25.1%
22,OC[C@H]1O[C@@H]2O[C@H]3[C@H](O)[C@@H](O)[C@@H](O[C@H]4[C@H](O)[C@@H](O)[C@@H](O[C@H]5[C@H](O)[C@@H](O)[C@@H](O[C@H]6[C@H](O)[C@@H](O)[C@@H](O[C@H]7[C@H](O)[C@@H](O)[C@@H](O[C@H]8[C@H](O)[C@@H](O)[C@@H](O[C@H]1[C@H](O)[C@H]2O)O[C@@H]8CO)O[C@@H]7CO)O[C@@H]6CO)O[C@@H]5CO)O[C@@H]4CO)O[C@@H]3CO,11.6%
23,COC(=O)C(c1ccccc1Cl)N1CCc2sccc2C1 (stereo not drawn),-23%
24,CC(C)=CCOc1ccc(/C=C/C(=O)c2ccc(OCC=C(C)C)cc2OCC(=O)O)cc1,-17%
25,CN1CCN(C2=Nc3cc(F)ccc3Cc3ccccc32)CC1,-13%

# Tested on: PC26
# Assay: as above
# Conditions: P. falciparum in erythrocytes, SYBR Green DNA, 72 h; series mostly up to 28.7 µM; activity, negative = inhibition: at the top concentration
# Method in brief: as §1
SMILES,"activity, negative = inhibition",Potency
CCC(CC)(CC(=O)Nc1cccc(/C=C/c2nc(C3CCC3)cs2)c1)C(=O)O,-1.75%,
Cc1cccc(C)c1NC(=O)CN1CCCCCC1,-0.609%,
CCOC(=O)Nc1ccc2c(c1)N(C(=O)CCN1CCOCC1)c1ccccc1S2,-3.78% [at 12.8 µM],
Cc1cc2c(OCC(CNC(C)(C)C)OC(=O)c3ccccc3)cccc2[nH]1 (stereo not drawn),-20%,
CCc1ccc(C(=O)C(C)CN2CCCCC2)cc1 (stereo not drawn),4.71%,
CCC(C(=O)OCCOCCN(CC)CC)c1ccccc1 (stereo not drawn),-14.7%,
CCOc1ccccc1OCCN[C@H](C)Cc1ccc(OC)c(S(N)(=O)=O)c1,3.4%,
CCN(CC)CCOC(=O)C1(c2ccccc2)CCCC1,-19.7%,
NC(=O)C1(N2CCCCC2)CCN(CCCC(=O)c2ccc(F)cc2)CC1,2.66%,
CN(C)CCOC(c1ccc(Cl)cc1)c1ccccn1 (stereo not drawn),-17.1%,
CC(=O)O[C@H]1C[C@@H]2CC[C@@H]3[C@H](CC[C@@]4(C)[C@H]3C[C@H]([N+]3(C)CCCCC3)[C@@H]4OC(C)=O)[C@@]2(C)C[C@@H]1N1CCCCC1,-21.6%,
CC[N+](C)(CC)CCOC(=O)C(O)(c1ccccc1)C1CCCCC1 (stereo not drawn),-11.2%,
CCNC(=O)NCc1cccc(Cl)c1,-8.25%,
CC(C)[N+](C)(C)CC(O)COc1cccc2ccccc12 (stereo not drawn),-2.31%,
C[N+]1(C)CCC(=C(c2ccccc2)c2ccccc2)CC1,-15.2% [at 12.8 µM],
OC[C@H]1O[C@@H]2O[C@H]3[C@H](O)[C@@H](O)[C@@H](O[C@H]4[C@H](O)[C@@H](O)[C@@H](O[C@H]5[C@H](O)[C@@H](O)[C@@H](O[C@H]6[C@H](O)[C@@H](O)[C@@H](O[C@H]7[C@H](O)[C@@H](O)[C@@H](O[C@H]8[C@H](O)[C@@H](O)[C@@H](O[C@H]1[C@H](O)[C@H]2O)O[C@@H]8CO)O[C@@H]7CO)O[C@@H]6CO)O[C@@H]5CO)O[C@@H]4CO)O[C@@H]3CO,-0.197%,
CCCCCCCCCCCCOCCOCCOCCOCCOCCOCCOCCOCCOCCO,-9.14%,
CN1CCN(C2=Nc3cc(F)ccc3Cc3ccccc32)CC1,-2.72%,
CC(=O)O[C@]1(C(C)=O)CC[C@H]2[C@@H]3C=C(Cl)C4=CC(=O)CC[C@]4(C)[C@H]3CC[C@@]21C,,13500 nM (active)

# Tested on: PC49
# Assay: as above
# Conditions: P. falciparum in erythrocytes, SYBR Green DNA, 72 h; series mostly up to 28.7 µM; activity, negative = inhibition: at the top concentration
# Method in brief: as §1
SMILES,"activity, negative = inhibition",Potency
O=C(CN1CCN(Cc2ccc3c(c2)OCO3)CC1)N1c2ccccc2Sc2ccccc21,-8%,
CCC(CC)(CC(=O)Nc1cccc(/C=C/c2nc(C3CCC3)cs2)c1)C(=O)O,8.38%,
COc1ccc(C(=O)c2ccccc2)c(O)c1,-6.29%,
COc1cc(O)c(C(=O)c2ccccc2)cc1S(=O)(=O)O,14.4%,
C#C[C@]1(OC(C)=O)CC[C@H]2[C@@H]3CCC4=C/C(=N/O)CC[C@@H]4[C@H]3CC[C@@]21CC,9.47%,
Cc1cccc(C)c1NC(=O)CN1CCCCCC1,0.133%,
CCOC(=O)Nc1ccc2c(c1)N(C(=O)CCN1CCOCC1)c1ccccc1S2,-15.9% [at 12.8 µM],
Cc1cc2c(OCC(CNC(C)(C)C)OC(=O)c3ccccc3)cccc2[nH]1 (stereo not drawn),5.03%,
CCc1ccc(C(=O)C(C)CN2CCCCC2)cc1 (stereo not drawn),-6.59%,
CCC(C(=O)OCCOCCN(CC)CC)c1ccccc1 (stereo not drawn),-29.3%,
Oc1ccc(Cl)cc1Cc1cc(Cl)ccc1O,-4.13%,
CC(=O)NCCCCCC(=O)O,10.8%,
CCOc1ccccc1OCCN[C@H](C)Cc1ccc(OC)c(S(N)(=O)=O)c1,7.79%,
NC(=O)C1(N2CCCCC2)CCN(CCCC(=O)c2ccc(F)cc2)CC1,-2.89%,
Cc1ncc(CO)c(C=O)c1O,10.4%,
CC(=O)O[C@H]1C[C@@H]2CC[C@@H]3[C@H](CC[C@@]4(C)[C@H]3C[C@H]([N+]3(C)CCCCC3)[C@@H]4OC(C)=O)[C@@]2(C)C[C@@H]1N1CCCCC1,-3.58%,
CC[N+](C)(CC)CCOC(=O)C(O)(c1ccccc1)C1CCCCC1 (stereo not drawn),-8.03%,

SMILES,"activity, negative = inhibition",Potency
COc1cc([C@H]2Oc3cc([C@H]4Oc5cc(O)cc(O)c5C(=O)[C@@H]4O)ccc3O[C@@H]2CO)ccc1O,1.05%,
CO[C@]12C[C@@H](COC(=O)c3cncc(Br)c3)CN(C)[C@@H]1Cc1cn(C)c3cccc2c13,13.6%,
COc1ccc(C(=O)c2ccccc2O)c(O)c1,1.1% [at 12.8 µM],
CN1CCN(C2=Nc3ccccc3Sc3ccc(Cl)cc32)CC1,7.49%,
CCNC(=O)NCc1cccc(Cl)c1,0.164%,
O=C(O)CCc1nc2ccccc2[nH]1,,10 nM (active)
O=[N+]([O-])c1cccc(S(=O)(=O)NCCNS(=O)(=O)c2cccc([N+](=O)[O-])c2)c1,-6.1%,
O=S(c1cc(Cl)cc(Cl)c1O)c1cc(Cl)cc(Cl)c1O,,398 nM (active)
CC(C)[N+](C)(C)CC(O)COc1cccc2ccccc12 (stereo not drawn),-28.2%,
C[N+]1(C)CCC(=C(c2ccccc2)c2ccccc2)CC1,2.65% [at 12.8 µM],
NCc1ccccc1Sc1ccccc1CO,-24.9%,
OC[C@H]1O[C@@H]2O[C@H]3[C@H](O)[C@@H](O)[C@@H](O[C@H]4[C@H](O)[C@@H](O)[C@@H](O[C@H]5[C@H](O)[C@@H](O)[C@@H](O[C@H]6[C@H](O)[C@@H](O)[C@@H](O[C@H]7[C@H](O)[C@@H](O)[C@@H](O[C@H]8[C@H](O)[C@@H](O)[C@@H](O[C@H]1[C@H](O)[C@H]2O)O[C@@H]8CO)O[C@@H]7CO)O[C@@H]6CO)O[C@@H]5CO)O[C@@H]4CO)O[C@@H]3CO,12.5%,
COC(=O)C(c1ccccc1Cl)N1CCc2sccc2C1 (stereo not drawn),12%,
CCCCCCCCCCCCOCCOCCOCCOCCOCCOCCOCCOCCOCCO,-40.3%,
CC(C)=CCOc1ccc(/C=C/C(=O)c2ccc(OCC=C(C)C)cc2OCC(=O)O)cc1,3.64%,
CN1CCN(C2=Nc3cc(F)ccc3Cc3ccccc32)CC1,-7.91%,
CC(=O)O[C@]1(C(C)=O)CC[C@H]2[C@@H]3C=C(Cl)C4=CC(=O)CC[C@]4(C)[C@H]3CC[C@@]21C,-1.29%,
